Results from PubChem BioAssay (NCI).
Several values for one entry are separate records, joined by “and”; a condition that tells them apart may be missing. Equal values may be shown once. This is part of a sample that, as a whole, favours compounds with a hit. Of some 83,000 tested, about 20% had one in any assay.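 Values shown are percent growth following 48 h exposure of cells in 96-well plates to a single concentration of compound; below 10 was considered active.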 Activity calls are given as the source filed them.

Tests used:
Experiment in all cases: NCI-60 one-dose screen, 48 h (100 = growth as untreated, 0 = no growth, -100 = all killed)
SK-MEL-2 melanoma = test system: SK-MEL-2 melanoma
EKVX NSCLC = test system: EKVX NSCLC
SN12C renal = details: 10 µM unless noted
UO-31 renal = test system: UO-31 renal
TK-10 renal = test system: TK-10 renal
ACHN renal = test system: ACHN renal
CAKI-1 renal = test system: CAKI-1 renal
A498 renal = test system: A498 renal
CCRF-CEM leukemia = test system: CCRF-CEM leukemia
MOLT-4 leukemia = test system: MOLT-4 leukemia

Measured: growth

O=C(O)C1C2CC3C(OC(=O)C31)C2Br (centres undefined)
inactive: SK-MEL-2 melanoma; 10 µM unless noted 95.8% and 105% | EKVX NSCLC; 10 µM unless noted 106% and 95.6% | SN12C renal 95.2% and 103% | UO-31 renal; 10 µM unless noted 91.4% and 97.2% | TK-10 renal; 10 µM unless noted 88.7% and 100% | ACHN renal; 10 µM unless noted 96% and 100% | CAKI-1 renal; 10 µM unless noted 102% and 101% | A498 renal; 10 µM unless noted 103% and 64.4% | CCRF-CEM leukemia; 10 µM unless noted 89.3% and 107% | MOLT-4 leukemia; 10 µM unless noted 96.8% and 106%

CCOC(=O)c1c(C)[nH]c(CO)c1C
inactive: SK-MEL-2 melanoma; 10 µM unless noted 101% | EKVX NSCLC; 10 µM unless noted 79.1% | SN12C renal 95.2% | UO-31 renal; 10 µM unless noted 92.5% | TK-10 renal; 10 µM unless noted 106% | ACHN renal; 10 µM unless noted 107% | CAKI-1 renal; 10 µM unless noted 101% | A498 renal; 10 µM unless noted 107% | CCRF-CEM leukemia; 10 µM unless noted 98.2% | MOLT-4 leukemia; 10 µM unless noted 96.6%

C/C=C1\SC(=S)NC1=O
inactive: SK-MEL-2 melanoma; 10 µM unless noted 111% | EKVX NSCLC; 10 µM unless noted 95.1% | SN12C renal 101% | UO-31 renal; 10 µM unless noted 91.6% | TK-10 renal; 10 µM unless noted 98.4% | ACHN renal; 10 µM unless noted 106% | CAKI-1 renal; 10 µM unless noted 99.3% | A498 renal; 10 µM unless noted 108% | MOLT-4 leukemia; 10 µM unless noted 103%

COc1ccc2nc3cc(Cl)ccc3c(NCCNc3c4ccc(Cl)cc4nc4ccc(OC)cc34)c2c1
active: SK-MEL-2 melanoma; 10 µM unless noted -73.1% | EKVX NSCLC; 10 µM unless noted -83.5% | SN12C renal -89.6% | UO-31 renal; 10 µM unless noted -90.3% | TK-10 renal; 10 µM unless noted -92.7% | ACHN renal; 10 µM unless noted -94.7% | CAKI-1 renal; 10 µM unless noted -79.8% | CCRF-CEM leukemia; 10 µM unless noted -10.9% | MOLT-4 leukemia; 10 µM unless noted -76%
inactive: A498 renal; 10 µM unless noted 22.2%

CN(C)CCOc1ccc2c(c1)C(=O)/C(=C\c1ncc([N+](=O)[O-])n1C)C2
active: SK-MEL-2 melanoma; 10 µM unless noted -72.5% | EKVX NSCLC; 10 µM unless noted -18.9% | SN12C renal 0.0262% | UO-31 renal; 10 µM unless noted -36.7% | TK-10 renal; 10 µM unless noted -9.94% | ACHN renal; 10 µM unless noted -31.9% | CAKI-1 renal; 10 µM unless noted -19.2% | A498 renal; 10 µM unless noted -88% | CCRF-CEM leukemia; 10 µM unless noted -61.1% | MOLT-4 leukemia; 10 µM unless noted -32.1%

O=C(Nc1c(Cl)cccc1Cl)Oc1cccc2cccnc12
inactive: SK-MEL-2 melanoma; 10 µM 79.8% | SK-MEL-2 melanoma; 100 µM 25.9% | UO-31 renal; 10 µM 17% | TK-10 renal; 10 µM 58.8% | TK-10 renal; 100 µM 22.4% | ACHN renal; 10 µM 38.8% | ACHN renal; 100 µM 12.1% | CAKI-1 renal; 100 µM 16.8% | MOLT-4 leukemia; 10 µM 16.6%
active: EKVX NSCLC; 10 µM unless noted -9.97% [100 µM] | UO-31 renal; 100 µM 6.51% | CAKI-1 renal; 10 µM -9.81% | CCRF-CEM leukemia; 10 µM unless noted 8.09% [100 µM] | MOLT-4 leukemia; 100 µM 8.36%

CN(C)C(=O)SC1=C(c2c(Cl)cccc2Cl)C(=O)c2ccccc21
inactive: SK-MEL-2 melanoma; 10 µM unless noted 136% | SN12C renal 82.3% | A498 renal; 10 µM unless noted 115%
active: EKVX NSCLC; 10 µM unless noted 0.799% | UO-31 renal; 10 µM unless noted -34.4% | TK-10 renal; 10 µM unless noted -43.7% | ACHN renal; 10 µM unless noted -43.2% | CAKI-1 renal; 10 µM unless noted -28.9% | CCRF-CEM leukemia; 10 µM unless noted 0.862% | MOLT-4 leukemia; 10 µM unless noted -22.5%

O=C(O)c1c(Cl)c(Cl)c(Cl)c(Cl)c1-c1c2cc(I)c(=O)c(I)c-2oc2c(I)c(O)c(I)cc12
inactive: SK-MEL-2 melanoma; 10 µM 110% and 108% and 73.8% | EKVX NSCLC; 10 µM 98.6% and 98.8% and 91.3% | UO-31 renal; 10 µM 102% and 72.9% and 84% | UO-31 renal; 100 µM 49.8% | ACHN renal; 10 µM 100% and 98.7% and 89.6% | CAKI-1 renal; 10 µM 107% and 102% and 90% | CAKI-1 renal; 100 µM 42.9% | A498 renal; 10 µM 300% and 106% | A498 renal; 100 µM 37.1% | CCRF-CEM leukemia; 10 µM 104% and 101% and 51.4% | MOLT-4 leukemia; 10 µM 110% and 106% and 91.4%
active: SK-MEL-2 melanoma; 100 µM -40.2% | EKVX NSCLC; 100 µM -19.9% | ACHN renal; 100 µM -80.7% | CCRF-CEM leukemia; 100 µM -30.2% | MOLT-4 leukemia; 100 µM -50.2%

CN(C)c1ccc(N=Nc2cccc3ccccc23)cc1
inactive: SK-MEL-2 melanoma; 10 µM unless noted 100% | EKVX NSCLC; 10 µM unless noted 71.7% | SN12C renal 92.9% | UO-31 renal; 10 µM unless noted 57.5% | TK-10 renal; 10 µM unless noted 80.9% | ACHN renal; 10 µM unless noted 91.3% | CAKI-1 renal; 10 µM unless noted 90.2% | A498 renal; 10 µM unless noted 85.3% | CCRF-CEM leukemia; 10 µM unless noted 81.6% | MOLT-4 leukemia; 10 µM unless noted 84.3%

Nc1nc(N)c2nc(CNc3ccc(C(=O)NC(CCC(=O)O)C(=O)O)cc3)cnc2n1 (centres undefined)
inactive: SK-MEL-2 melanoma; 10 µM unless noted 60.1% and 58.9% | EKVX NSCLC; 10 µM unless noted 72.9% and 44.4% | SN12C renal 25.6% and 14.7% | UO-31 renal; 10 µM unless noted 13.6% and 31.4% | TK-10 renal; 10 µM unless noted 54% and 48.1% | ACHN renal; 10 µM unless noted 19.4% | CAKI-1 renal; 10 µM unless noted 25.9% and 21.9% | A498 renal; 10 µM unless noted 45.4% and 85.7% | CCRF-CEM leukemia; 10 µM unless noted 22.6% and 29.9% | MOLT-4 leukemia; 10 µM unless noted 25.8% and 31.5%

OC(CNc1ccnc2cc(Cl)ccc12)CNc1ccnc2cc(Cl)ccc12
active: CCRF-CEM leukemia; 10 µM unless noted -15.8%
inactive: SK-MEL-2 melanoma; 10 µM unless noted 104% | EKVX NSCLC; 10 µM unless noted 78.6% | SN12C renal 37.9% | UO-31 renal; 10 µM unless noted 88.1% | TK-10 renal; 10 µM unless noted 87.5% | ACHN renal; 10 µM unless noted 99% | CAKI-1 renal; 10 µM unless noted 101% | A498 renal; 10 µM unless noted 76.9% | MOLT-4 leukemia; 10 µM unless noted 12%
